PubChem BioAssay
Records with an inconclusive call do not appear. For some of these results: Potency and affinity values are given separately. The source made the active and inactive calls. Unless noted, no rule for the calls is given here.

Tests used:
[1] = target: ATP-dependent translocase ABCB1 (Homo sapiens) (UniProt P08183); assay: P-glycoprotein substrate transport blockade – cell-based (AID 377; in the data active = fluorescence slope change above about 50%); settings: MDR1-expressing cells, fluorescent substrate accumulation slope; stronger effect = higher value; concentration not given here
Chain of ATP-dependent translocase ABCB1 (Homo sapiens) (P08183 whole entry, looked up): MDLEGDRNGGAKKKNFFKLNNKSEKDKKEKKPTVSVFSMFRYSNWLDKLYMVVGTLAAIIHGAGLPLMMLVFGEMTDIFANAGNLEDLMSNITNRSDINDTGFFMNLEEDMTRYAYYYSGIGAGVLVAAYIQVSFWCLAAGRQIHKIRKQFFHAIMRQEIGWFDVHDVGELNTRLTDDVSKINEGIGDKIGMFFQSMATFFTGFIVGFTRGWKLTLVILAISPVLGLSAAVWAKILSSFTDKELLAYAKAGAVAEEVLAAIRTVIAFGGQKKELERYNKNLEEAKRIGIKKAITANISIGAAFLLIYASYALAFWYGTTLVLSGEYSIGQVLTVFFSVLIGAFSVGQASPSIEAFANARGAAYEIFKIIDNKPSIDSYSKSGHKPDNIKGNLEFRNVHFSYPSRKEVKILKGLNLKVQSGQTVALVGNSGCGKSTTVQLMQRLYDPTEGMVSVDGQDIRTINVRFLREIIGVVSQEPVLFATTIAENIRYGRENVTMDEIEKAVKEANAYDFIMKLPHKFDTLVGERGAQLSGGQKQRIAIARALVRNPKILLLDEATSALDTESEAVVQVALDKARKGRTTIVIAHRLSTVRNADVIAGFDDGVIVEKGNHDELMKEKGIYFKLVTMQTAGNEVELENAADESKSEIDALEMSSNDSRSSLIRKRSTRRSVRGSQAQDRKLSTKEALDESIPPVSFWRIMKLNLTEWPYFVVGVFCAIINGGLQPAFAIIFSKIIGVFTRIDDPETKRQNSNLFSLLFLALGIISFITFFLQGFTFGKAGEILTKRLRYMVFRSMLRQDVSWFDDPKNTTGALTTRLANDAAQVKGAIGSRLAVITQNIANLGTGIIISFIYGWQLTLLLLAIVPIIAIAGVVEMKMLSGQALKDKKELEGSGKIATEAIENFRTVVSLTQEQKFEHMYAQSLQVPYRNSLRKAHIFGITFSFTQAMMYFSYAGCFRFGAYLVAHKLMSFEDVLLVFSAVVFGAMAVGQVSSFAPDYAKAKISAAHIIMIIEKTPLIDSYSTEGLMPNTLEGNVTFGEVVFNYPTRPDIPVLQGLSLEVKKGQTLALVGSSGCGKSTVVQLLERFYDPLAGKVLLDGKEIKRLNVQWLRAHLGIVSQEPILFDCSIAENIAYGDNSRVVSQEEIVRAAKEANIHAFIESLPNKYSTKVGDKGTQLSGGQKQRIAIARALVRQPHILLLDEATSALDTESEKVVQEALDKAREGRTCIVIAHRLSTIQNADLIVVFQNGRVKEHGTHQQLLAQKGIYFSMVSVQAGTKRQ

[2] = blockers of polyQ-driven CASP3 activation – cell-based (AID 1583); settings: polyglutamine-induced caspase-3 activation, cell assay; stronger effect = higher value;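 tested at 10 µM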
[3] = yeast 75Q aggregation reduction – 75Q-TubU reporter (AID 1593); settings: Yeast 75Q polyglutamine aggregation reporter
[4] = restoration of touch response, mutant HTT neurons – whole organism, C. elegans mechanosensory neurons, N-terminal huntingtin (AID 1599); settings: C. elegans polyQ-huntingtin mechanosensory neurons, stronger effect = higher value
[5] = blockers of cytochrome c efflux from mitochondria – biochemical, purified mitochondria (AID 1603); settings: stronger effect = lower value;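 also: mouse liver mitochondria challenged with calcium chloride; signal normalized to the plate average as 100%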
[6] = polyglutamine aggregate formation blockers (AID 1604); settings: polyglutamine-induced protein aggregation inhibition assay; stronger effect = higher value; tested at 2.5 µM
[7] = glutamate transport activators, MN-1 cells, MN-1 cell line (AID 1612); settings: MN-1 motor neuron cells, stronger effect = higher value;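 also: tested at 1 µM final; 0% = mean of DMSO vehicle wells on each plate; positive means more glutamate uptake than control and negative means less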
[8] = GFP-Q80 aggregate reduction, neuronal-like cells, cell-based, NGF-treated PC12, GFPQ80 (AID 1614); settings: PC12 NGF-treated GFP-polyQ80 inclusion reduction;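 also: lower means fewer inclusions and 0 means no inclusions at all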
[9] = 75Q-TubH aggregate inhibition, S. cerevisiae, yeast (AID 1616); settings: S. cerevisiae 75Q-TubH polyglutamine aggregation suppression; stronger effect = higher value
[10] = compounds altering viability of human ES cells (AID 493140); settings: human embryonic stem cell survival screen; stronger effect = higher value;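 also: cells exposed to compounds for four days before counting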

Row | Compound | fluorescence slope change [1] | inhibition [2] | score [3] | rescue above control [4] | cytochrome c release ratio [5] | inhibition of aggregation [6] | glutamate uptake change [7] | inclusion score [8] | aggregation suppression score [9] | survival [10]
1 | OCC(O)CN1CCN(c2ccccc2)CC1 (centres undefined) | 54.1% (active) | 9.99% | 1.44 | 10.9 | 0.72 | 68.2% | 0.23% | 2 | 1.04 | 19.2 (inactive)
2 | Cc1ccsc1/C=C/C1=NCCCN1C | – | 26.5% | 0.99 | -7.31 | 0.66 | 25.5% | 1.68% | 2 | 1.28 | 20.3 (inactive)
3 | Cc1ncc([N+](=O)[O-])n1CCO | 22.4% (inactive) | -3.1% | 1.16 | 22.1 | 0.97 | 58.7% | 20.8% | 2 | 0.969 | 10.8 (inactive)
4 | CC(=O)Nc1ccc(OCC(O)CNC(C)C)cc1 (centres undefined) | 57.7% (active) | 19.6% | 1 | 6.87 | 0.77 | 66.7% | -0.19% | 2 | 1.1 | 20.5 (inactive)
5 | NS(=O)(=O)c1cc(C(=O)O)c(NCc2ccco2)cc1Cl | 19.9% (inactive) | 10.9% | 1.37 | -8.35 | 0.82 | 3.24% | -10.7% | 2 | 0.957 | 10.1 (inactive)
6 | CCCc1ncc(C[n+]2ccccc2C)c(N)n1 | – | -2.36% | 1.6 | -0.43 | 0.95 | 84.8% | 5.76% | 1.5 | 0.986 | 8.58 (inactive)
7 | CCCCN(CCCC)CCCOC(=O)c1ccc(N)cc1 | 85.2% (active) | 5.65% | 1.13 | -6.3 | 0.76 | 39.2% | -0.54% | 2 | 1.28 | 2.17 (inactive)
8 | CC(C(=O)O)c1ccc(C(=O)c2cccs2)cc1 (centres undefined) | 12.2% (inactive) | 7.38% | 0.92 | -0.97 | 1.35 | 91.6% | 15.6% | 2 | 0.589 | 6.67 (inactive)
9 | CC(=O)Nc1ccc(O)cc1 | 29.1% (inactive) | -1.78% | 1.1 | 12.7 | 1.05 | 74.9% | -4.6% | 2 | 1.73 | 5.25 (inactive)
10 | CCN(CC)CCOC(=O)C(Cc1cccc2ccccc12)CC1CCCO1 (centres undefined) | 91.9% (active) | -17.5% | 1.25 | 1.39 | 1.11 | 22.2% | -20.3% | 2 | 1.03 | 5.33 (inactive)
11 | CC[C@]12CCCN3CCc4c(n(c5ccccc45)C(=O)C1)[C@@H]32 | 12.1% (inactive) | 11.5% | 1.49 | 15.2 | 1.06 | 76% | -6.74% | 2 | 1.73 | 2 (inactive)
12 | Cc1cc(C)nc(NS(=O)(=O)c2ccc(N)cc2)n1 | – | 5.54% | 1.45 | -12.8 | 1.13 | 22.2% | 2.45% | 2 | 1.21 | 3.75 (inactive)
13 | Nc1ccc(S(=O)(=O)Nc2ccccn2)cc1 | 12.6% (inactive) | -3.18% | 1.17 | 5.7 | 0.88 | 24.2% | -8.49% | 2 | 1.05 | 9.08 (inactive)
14 | Nc1cc(-c2ccncc2)c[nH]c1=O | 8.3% (inactive) | -0.86% | 1.14 | 4.19 | 0.91 | 17.8% | 12.5% | 2 | 1.17 | 2.67 (inactive)
15 | CC(N)CCCC(C)(C)O (centres undefined) | – | 23.3% | 1.12 | -5.82 | 0.68 | 19.1% | -4.36% | 2 | 1.46 | 21.5 (inactive)
16 | CC(=O)N(O)CCCCCNC(=O)CCC(=O)N(O)CCCCCNC(=O)CCC(=O)N(O)CCCCCN | – | -1.64% | 0.93 | -3.69 | 0.93 | 63.2% | -8.52% | 2 | 1.05 | 4 (inactive)
17 | NC(N)=NS(=O)(=O)c1ccc(N)cc1 | – | -31.1% | 1.49 | -3.67 | 1.37 | 93.6% | 5.91% | 2 | 1.54 | 11.5 (inactive)
18 | Nc1ccc(S(N)(=O)=O)cc1 | – | -14.5% | 1.26 | 0.93 | 1.06 | 81.5% | -2.33% | 2 | 1.25 | 5.08 (inactive)
19 | Cc1c(NC(C)C)c(=O)n(-c2ccccc2)n1C | – | 6.61% | 1.54 | -6.83 | 1.16 | 13.7% | 28.4% | 2 | 1.14 | 7.42 (inactive)
20 | COc1ccccc1OCC(O)CO (centres undefined) | 12.6% (inactive) | -27.7% | 0.87 | -10.8 | 1.15 | 58.9% | -12.9% | 2 | 0.924 | 4.75 (inactive)
21 | NS(=O)(=O)c1cc2c(cc1Cl)NC(C(Cl)Cl)NS2(=O)=O (centres undefined) | 24.8% (inactive) | 12.2% | 1.03 | 12.5 | 1.13 | 79.6% | -0.6% | 2 | 1.17 | 3.33 (inactive)
22 | Cc1c(NC(=O)c2cccnc2)c(=O)n(-c2ccccc2)n1C | 25.2% (inactive) | 13.7% | 1.39 | -0.65 | 0.9 | 85.9% | -15.2% | 2 | 1.3 | 16.6 (inactive)
23 | COc1ccc2c(c1)c(CC(=O)OCC(=O)O)c(C)n2C(=O)c1ccc(Cl)cc1 | 79% (active) | -2.12% | 0.67 | 4.6 | 1.11 | 77.8% | -11% | 2 | 0.866 | 19.2 (inactive)

Row | Compound | fluorescence slope change [1] | inhibition [2] | score [3] | rescue above control [4] | cytochrome c release ratio [5] | inhibition of aggregation [6] | glutamate uptake change [7] | inclusion score [8] | aggregation suppression score [9] | survival [10]
24 | CC(C)(Oc1ccc(CCNC(=O)c2ccc(Cl)cc2)cc1)C(=O)O | 88.6% (active) | -1.59% | 1.19 | -10.8 | 0.96 | 61% | 8.93% | 2 | 1.44 | 15.2 (inactive)
25 | O=C(O)CCC(=O)Nc1ccc(S(=O)(=O)Nc2nccs2)cc1 | 2.1% (inactive) | -5.43% | 1.2 | -4.64 | 0.78 | 100% | 14.7% | 2 | 1.1 | 6.17 (inactive)
26 | CO[C@]12C[C@@H](COC(=O)c3cncc(Br)c3)CN(C)[C@@H]1Cc1cn(C)c3cccc2c13 | 159% (active) | 2.79% | 0.99 | 12.5 | 0.85 | 65.4% | 6.29% | 2 | 1.56 | 7.92 (inactive)
27 | COc1c2occc2c(OC)c2c(=O)cc(C)oc12 | 54.2% (active) | 3.52% | 0.76 | 0 | 1.14 | 63.2% | -7.03% | 2 | 0.597 | 22.1 (inactive)
28 | OC(CCN1CCCCC1)(c1ccccc1)c1ccccc1 | 18.2% (inactive) | 19.5% | 1.21 | 10.4 | 1.45 | 65% | -4.45% | 2 | 1.43 | 3.42 (inactive)
29 | CCN(CC)CCNC(=O)COc1ccc(OC)cc1 | – | 62% | 1.13 | -1.97 | 0.98 | 72.2% | 0.53% | 2 | 1.23 | 49.8 (inactive)
30 | CN(C)CCOC(=O)C(c1ccccc1)C1(O)CCCC1 (centres undefined) | – | -1.25% | 1.17 | -1.73 | 0.87 | 90.7% | -0.32% | 2 | 1.32 | 12.5 (inactive)
31 | CCCCOC(=O)c1ccc(N)cc1 | – | 10.7% | 0.73 | 12.6 | 0.92 | 7.84% | 19.2% | 2 | 0.439 | 0.75 (inactive)
32 | Cc1cc(CC(=O)O)n(C)c1C(=O)c1ccc(Cl)cc1 | – | -20.4% | 0.85 | 20.8 | 0.92 | 83.3% | -4.24% | 2 | 0.565 | 3.5 (inactive)
33 | CCN1CCCC(OC(=O)C(c2ccccc2)c2ccccc2)C1 (centres undefined) | – | 7.55% | 1.33 | -11.5 | 1.06 | 23.6% | 7.33% | 1.5 | 1.15 | 12 (inactive)
34 | CCn1cc(C(=O)O)c(=O)c2cnc(N3CCNCC3)nc21 | – | -5.14% | 1.35 | 5.83 | 0.98 | 72.4% | -1.23% | 2 | 1.16 | 5.25 (inactive)
35 | CN(Cc1cc(Br)cc(Br)c1N)C1CCCCC1 | – | 50% | 1.59 | -1.24 | 1.12 | 80.3% | -11.2% | – | 1.07 | –
36 | CCCCCCc1ccc(O)cc1O | – | 8.69% | 0 | -4.19 | 0.54 | 56.7% | 15.5% | – | -0.0012 | –
37 | CCCCCCOc1ccccc1C(N)=O | – | 0.61% | 0.45 | -0.6 | 1.11 | 67.5% | 0.56% | – | 0.156 | –
38 | Nc1nc2c(c(=O)[nH]1)N(C=O)C(CNc1ccc(C(=O)N[C@@H](CCC(=O)O)C(=O)O)cc1)CN2 (some centres undefined) | – | 16.8% | 2.89 | -4.97 | 1.12 | 35% | -0.12% | 1.5 | 2.31 | 8.17 (inactive)
39 | CC1(C)S[C@@H]2[C@H](NC(=O)[C@H](N)c3ccccc3)C(=O)N2[C@H]1C(=O)O | – | 14.1% | 1.62 | -3.83 | 1.35 | 80.3% | -16.2% | 2 | 1.58 | 14.2 (inactive)
40 | Oc1c(I)cc(I)c2cccnc12 | – | 17.6% | -0.2 | -12.4 | 1.04 | 24.2% | 78.2% | – | 0.108 | –
41 | CC(=O)Oc1ccc(C(c2ccc(OC(C)=O)cc2)c2ccccn2)cc1 | – | 10.5% | 1.05 | 5.96 | 1.37 | 74.4% | 13% | 2 | 1.23 | 9.25 (inactive)
42 | COc1cc(NS(=O)(=O)c2ccc(N)cc2)nc(OC)n1 | – | 1.07% | 1.14 | -2.33 | 0.86 | 67.5% | -20.2% | 2 | 1.32 | 3.33 (inactive)
43 | C[n+]1ccccc1/C=N/O | – | 17.5% | 1.27 | 6.93 | 1.18 | 91.3% | -3.95% | 2 | 1.54 | 5.75 (inactive)
44 | CCC(=O)O[C@H]1[C@H](O[C@@H]2[C@@H](C)[C@H](O[C@H]3C[C@@](C)(OC)[C@@H](O)[C@H](C)O3)[C@@H](C)C(=O)O[C@H](CC)[C@@](C)(O)[C@H](O)[C@@H](C)C(=O)[C@H](C)C[C@@]2(C)O)O[C@H](C)C[C@@H]1N(C)C | – | -0.34% | -0.96 | 11.4 | 1.02 | 87.3% | -11.5% | – | -0.59 | –
45 | Cc1cc(NC(=O)C2=C(O)c3ccccc3S(=O)(=O)N2C)no1 | – | 49.9% | 0.18 | -11.8 | 1.04 | 72.2% | 11.8% | 2 | -0.565 | 12.4 (inactive)
46 | O=C(O)c1ccccc1OP(=O)(O)O | – | 6.6% | 0.8 | -8.86 | 1.13 | 61% | -7.63% | 2 | 0.8 | 6.17 (inactive)
